Data as given in PubChem BioAssay (NCI).
This is part of a sample that, as a whole, favours compounds with a hit. Of some 83,000 tested, about 20% had one in any assay.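 Step 1: grow cells in 96-well plates. Step 2: add test compound at a single concentration. Step 3: incubate 48 h. Step 4: record percent growth.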 Unmarked numbers belong to inactive results. The source made the active and inactive calls. Rule for the calls: active = growth percent below 10; inactive = the rest.

The compounds below were run on A498 renal (assay: NCI-60 one-dose screen, 48 h (100 = growth as untreated, 0 = no growth, -100 = all killed)). Conditions: 10 µM unless noted.

Q: How did the growth turn out when `CCC(c1ccccc1)C(CC)c1ccc(O)c(O)c1` (stereo not drawn) was run?
A: 110%

Q: How did the growth turn out when `CN1CCN(c2ccc3nc(-c4ccc5nc(-c6ccc(OCCC(C)(C)C)cc6)[nH]c5c4)[nH]c3c2)CC1` was run?
A: 88.6%

Q: How did the growth turn out when `NC(N)=Nc1ccc(S(=O)(=O)O)cc1` was run?
A: 97.8%

Q: `O=C(/C=C/c1cc2ccccc2[nH]c1=O)/C=C/c1cc2ccccc2[nH]c1=O` was tested. Which growth did it give?
A: 30.4%

Q: Which growth does the source give for `Nc1ccc(Nc2nccc(-c3ccc4ccccc4c3)n2)cc1` here?
A: 16.6%

Q: How did the growth turn out when `C=C1CCC2C3(C)COC(c4ccc(OC)cc4Br)OC3CCC2(C)C1/C=C/C1=CCOC1=O` (stereo not drawn) was run?
A: 72.2%

Q: With `CCC(=O)Oc1ccc(/C(=C(\C)c2ccccc2)c2ccc(OCCN(CC)CC)cc2)cc1` as the compound, how does the growth read?
A: 99.9%

Q: Which growth does the source give for `CC(=O)/C(=C/c1cccc(Cl)c1)C(=O)c1ccccc1` here?
A: 119%

Q: How did the growth turn out when `NS(=O)(=O)c1ccc(-n2ncc3c(=O)[nH]c(CN4CCN(c5cc6c(cc5F)c(=O)c(C(=O)O)cn6C5CC5)CC4)nc32)cc1` was run?
A: 102%

Q: For `COc1ccc(-c2nn(-c3ccccc3)cc2/C=C2\SC(=O)NC2=O)cc1`, which growth is on record?
A: 72%

Q: `O=C(COc1cccc(/C=C2/Oc3ccccc3C2=O)c1)Nc1nccs1` was tested. Which growth did it give?
A: 93.9%

Q: How did the growth turn out when `CN1CCN(Cc2ccc(NC(=O)c3[nH]ncc3Nc3ncnc4sccc34)cc2)CC1` was run?
A: -35.5% (active)

Q: For `CC1=N/C(=C\c2cccc(Br)c2)C(=O)O1`, which growth is on record?
A: 119%

Q: `COc1cc(C(=O)/C=C/c2c(C)n([O-])c3ccc(C)cc3[n+]2=O)cc(OC)c1OC` was tested. Which growth did it give?
A: 95.3%

Q: For `CCN(CC)CC#CCOC(=O)[C@]1(C)CCC[C@@]2(C)[C@H]1CC(C=O)=C1C=C(C(C)C)CC[C@@H]12`, which growth is on record?
A: 69.7%

Q: For `C=C1CCC2C3(C)COC(c4ccccc4Br)OC3CCC2(C)C1C/C=C1/C(=O)OCC1OC(C)=O` (stereo not drawn), which growth is on record?
A: 42.8%

Q: Which growth does the source give for `CCOC(=O)C(=Cc1ccccc1F)C(=O)OCC` here?
A: 131%

Q: `Cn1c2ccccc2c2c3c(c4c5ccccc5n(CCCCCC#N)c4c21)C(=O)N(O)C3=O` was tested. Which growth did it give?
A: -32% (active)

Q: For `CC(=O)C1=C(O)C=C2Oc3c(C(=O)/C=C/c4c(Cl)cccc4Cl)c(O)c(C)c(O)c3[C@]2(C)C1=O`, which growth is on record?
A: -72.4% (active)

Q: `Oc1ccc(Nc2nccc(-c3ccc4ccccc4c3)n2)cc1` was tested. Which growth did it give?
A: 21.8%

Q: `COc1ccc(C(=O)/C=C/c2cc3ccccc3[nH]c2=O)cc1` was tested. Which growth did it give?
A: 47.4%

Q: With `C[C@@]1(N2C(=O)OC[C@@H]2c2ccccc2)C(=O)N([C@H](CC(=O)N2CCC(N3CCCCC3)CC2)C(=O)NCc2cccc(C(F)(F)F)c2)[C@@H]1/C=C/c1ccccc1` as the compound, how does the growth read?
A: 52.3%

Q: How did the growth turn out when `CCOC(=O)c1cnc2ccc(Br)cc2c1Nc1cccc(S(=O)(=O)NC)c1` was run?
A: 77.7%

Q: With `CCN1CCN(Cc2ccc(NC(=O)Nc3nc4ccc(Oc5ccnc(C(=O)NC)c5)cc4s3)cc2C(F)(F)F)CC1` as the compound, how does the growth read?
A: -33.4% (active)

Q: `O=c1c2c3c(sc2n2c(CCl)nnc2n1Cc1ccccc1)CCCC3` was tested. Which growth did it give?
A: 92.5%

Q: How did the growth turn out when `COC(=O)[C@H](C(C)C)n1c(=O)c2cc(OC)c(OC)cc2c2cnc3[nH]ccc3c21` was run?
A: -40.3% (active)

Q: Which growth does the source give for `CC(=O)Oc1ccc(Nc2c3ccccc3nc3ccccc23)cc1` here?
A: -37.2% (active)

Q: With `COc1cc(NCCCCN=C(N)NC(N)=NC(C)C)c2ncccc2c1` as the compound, how does the growth read?
A: 133%

Q: `CCN(CC)C12CCCCC1(C)C(C#N)(C#N)C(C#N)=C(N)O2` (stereo not drawn) was tested. Which growth did it give?
A: 122%

Q: `O=C(CNC1C2CC3CC(C2)CC1C3)Sc1nnc2sc3ccccc3n12` (stereo not drawn) was tested. Which growth did it give?
A: 107%

Q: `COc1ccc(-c2c3c(nc4n[nH]c(-c5ccc(Cl)cc5)c24)-c2ccccc2C(=O)C3=O)cc1` was tested. Which growth did it give?
A: 53.8%

Q: With `O=C(/C=C\c1ccc2ccccc2n1)c1cc(Cl)ccc1O` as the compound, how does the growth read?
A: 113%

Q: Which growth does the source give for `O=C1c2cc3c(cc2-c2c1c1cc(Cl)c(Cl)cc1c(=O)n2CCCn1ccnc1)OCO3` here?
A: -29.9% (active)

Q: `CC1(C)CC(=O)C(c2c(-c3ccccc3)[nH]c3[nH]c(=S)[nH]c(=O)c23)=C(O)C1` was tested. Which growth did it give?
A: 100%

Q: `O=C(/C=C/c1cccc(Br)c1)c1ccccc1` was tested. Which growth did it give?
A: 87.5%

Q: Which growth does the source give for `O=C(CO[N+](=O)[O-])Nc1ccc(C(=O)/C=C/c2ccc(Cl)cc2)cc1` here?
A: 103%

Q: For `CN(C)c1ccc(/C=C\C2=[N+](C)c3ccccc3C2(C)C)cc1`, which growth is on record?
A: 48.2%

Q: For `COc1ccc(CCN2CC=Cn3c2nc2ccccc2c3=O)cc1`, which growth is on record?
A: -7.45% (active)
